Structures can show the parent of a compound that is named as a salt. Over roughly 2,000 compounds, “fractional viability relative to vehicle” has its median near 0.91; the lowest 2% begin near 0.045. The entries come from a sample that favours the lowest values as a whole.
System: TYKNU
Test: fractional viability relative to vehicle; TYKNU is a high-grade serous ovarian cancer line; higher = less growth inhibition
Settings: 72 h
Outline: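 Drug treatment lasted 72 h, with cells grown at 37 °C in 5% CO2 in RPMI 1640 supplemented with 10% FBS. Beforehand, TYKNU control cells or their lentiCRISPRv2 knockout derivatives had been seeded at 500 cells per well into drug-stamped 384-well plates carrying a ~2100-compound library at 2 or 10 μM, in duplicate. Viability came from Cell Titer Glo luminescence, with averaged duplicate treatment wells normalised to duplicate control wells in the same plate position.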

[1] = 2uM, genotype: DNM1L knockout (sgDNM1L #1)
[2] = 2uM, genotype: sgCTRLA1 (non-targeting control)
[3] = 10uM, genotype: DNM1L knockout (sgDNM1L #1)
[4] = 10uM, genotype: sgCTRLA1 (non-targeting control)

Structure (SMILES)	fractional viability [1]	fractional viability [2]	fractional viability [3]	fractional viability [4]
CCCc1nc(C(C)(C)O)c(C(=O)OCc2oc(=O)oc2C)n1Cc1ccc(-c2ccccc2-c2nnn[nH]2)cc1 [Olmesartan Medoxomil]	0.907	0.929	1.1	1.02
CC(C)(C)C#Cc1cc(N(C(=O)[C@H]2CC[C@H](C)CC2)[C@H]2CC[C@H](O)CC2)c(C(=O)O)s1 [VX-222 (VCH-222, Lomibuvir)]	0.983	1.03	0.818	0.95
NC(=O)c1cnc(N[C@@H]2CCCC[C@@H]2N)nc1Nc1cccc(-n2nccn2)c1	0.751	0.853	0.185	0.142
Fc1ccc(CNc2ncnc3ccc(F)cc23)cc1 [Spautin-1]	0.675	0.763	0.67	0.447
O=C(/C=C/c1ccc2ccccc2n1)c1ccncc1	0.0494	0.0683	0.0258	0.0162
O=C(NNc1ccccc1)c1ccncc1	0.723	0.931	0.801	0.659
NNC(=O)c1ccncc1 [Isoniazid]	0.893	1.14	0.875	1.06
Cc1ccc(NC(=O)Nc2cc(C(F)(F)F)ccc2F)cc1Nc1ccc2c(c1)NC(=O)/C2=C\c1ccc[nH]1	0.873	0.905	0.918	0.825
CCOC(=O)c1c(CSc2ccccc2)n(C)c2cc(Br)c(O)c(CN(C)C)c12 [Arbidol HCl]	0.913	1.07	0.611	0.645
CCOC(=O)[C@H](CCc1ccccc1)N[C@@H](C)C(=O)N1C(=O)N(C)C[C@H]1C(=O)O [Imidapril HCl]	0.976	1.1	0.958	1.17
CC(C)C[C@H](NC(=O)CNC(=O)c1cc(Cl)ccc1Cl)B1OC(=O)C(CC(=O)O)(CC(=O)O)O1	0.13	0.0935	0.0814	0.0756
CC(=O)[C@]1(O)Cc2c(O)c3c(c(O)c2[C@@H](O[C@H]2C[C@H](N)[C@H](O)[C@H](C)O2)C1)C(=O)c1ccccc1C3=O [Idarubicin HCl]	0.362	0.165	0.042	0.021
COc1cccc2c1C(=O)c1c(O)c3c(c(O)c1C2=O)C[C@@](O)(C(C)=O)C[C@@H]3O[C@H]1C[C@H](N)[C@H](O)[C@H](C)O1 [Daunorubicin HCl]	0.392	0.254	0.0554	0.0241
COc1cccc2c1C(=O)c1c(O)c3c(c(O)c1C2=O)C[C@@](O)(C(=O)CO)C[C@@H]3O[C@H]1C[C@H](N)[C@H](O)[C@H](C)O1 [Doxorubicin (Adriamycin)]	0.377	0.212	0.437	0.323
Nc1cccc(S(=O)(=O)N2CCCN(S(=O)(=O)c3ccc4c(c3)OCCO4)CC2)c1	0.767	0.995	0.742	0.647
NCCCCCNCC12CC3CC(CC(C3)C1)C2 [IEM 1754 dihydrobroMide]	0.967	0.972	0.91	0.898
CC(=O)Oc1cc2c(s1)CCN(C(C(=O)C1CC1)c1ccccc1F)C2 (stereo not drawn) [Prasugrel]	1.14	1.21	0.897	1.08
C[C@@H]1COCCN1c1cc(C2([S@](C)(=N)=O)CC2)nc(-c2cc[nH]c3nccc2-3)n1	0.189	0.127	0.136	0.0834
CCCCCCCCCCCCCCCCn1cc[n+](Cc2ccccc2)c1C	0.134	0.104	0.0139	0.00629

Structure (SMILES)	fractional viability [1]	fractional viability [2]	fractional viability [3]	fractional viability [4]
Cc1nn(C)c(COc2ccc(N3CCN(S(=O)(=O)N(C)C)CC3)cc2)c1-c1cccc2c(CCCOc3cccc4ccccc34)c(C(=O)O)n(CCN3CCOCC3)c12	0.762	0.94	0.644	0.518
C[C@@H](Oc1cc(-c2cnn(C3CCNCC3)c2)cnc1N)c1c(Cl)ccc(F)c1Cl	0.669	0.73	0.128	0.126
CC[C@H]1[C@@H](O)[C@@H]2[C@H](CC[C@]3(C)[C@@H]([C@H](C)CCC(=O)O)CC[C@@H]23)[C@@]2(C)CC[C@@H](O)C[C@@H]12 [Obeticholic Acid]	0.846	0.891	0.952	0.807
CC(C)(C)C(=O)C(Oc1ccc(Cl)cc1)n1ccnc1 (stereo not drawn) [Climbazole]	0.805	1.06	0.641	0.924
CC(C)(C)c1cc(C(=O)C(C#N)=NNc2cccc(Cl)c2)no1	0.783	0.936	0.57	0.583
CCCC(=O)Nc1cccc(NC(=O)c2ccccc2Br)c1	1.11	1.19	0.939	1.21
CCc1ccc(OCc2ccccc2C(=O)Nc2ccc3nc(C)cc(N)c3c2)cc1	0.117	0.166	0.0139	0.00672
COc1cc2c(cc1OC)CN(CCc1ccc(NC(=O)c3cc(OC)c(OC)cc3NC(=O)c3cnc4ccccc4c3)cc1)CC2 [Tariquidar]	0.769	1.05	0.158	0.555
Cn1c(=O)cc(N2CCC[C@@H](N)C2)n(Cc2ccccc2C#N)c1=O [Alogliptin]	0.928	0.995	0.894	1.03
Cc1ncc([N+](=O)[O-])n1CC(O)CCl (stereo not drawn) [Ornidazole]	1.42	1.24	1.25	1.37
O=C(N/N=C/c1ccc([N+](=O)[O-])o1)c1ccc(O)cc1 [Nifuroxazide]	0.378	1.1	0.0463	0.0163
NC(=O)N/N=C/c1ccc([N+](=O)[O-])o1 [Nitrofural]	1.34	1.13	1.26	1.2
CCOC(=O)c1ccc(N2NC(=O)C(=Cc3ccc([N+](=O)[O-])o3)C2=O)cc1	0.944	1.26	0.872	1.02
CN(C)c1ccc(C(=C2C=CC(=[N+](C)C)C=C2)c2ccc(N(C)C)cc2)cc1 [Crystal Violet]	0.133	0.121	0.0375	0.0133
O=c1[nH]c(=O)n(C2CC(O)C(CO)O2)cc1Br (stereo not drawn) [Bromodeoxyuridine (BrdU)]	0.823	0.962	0.859	0.64
O=C(Nc1ccccc1-c1cn2c(CN3CCNCC3)csc2n1)c1cnc2ccccc2n1	0.608	0.845	0.0197	0.00961
Cc1nc(-c2cccnc2)sc1C(=O)Nc1ccccc1-c1cn2c(CN3CCOCC3)csc2n1	0.821	0.932	0.858	0.78
Cn1c2ccccc2c2c3c(c4c5ccccc5n(CCC#N)c4c21)CNC3=O	0.64	1.01	0.671	0.79
